According to PubChem BioAssay (NCATS):
Inconclusive results are not listed. A call without a number means that no potency is given here. Active and inactive are the calls of the source. The call rests on the fitted dose curve; in most records, active means well fitted cell-killing curve with a large enough effect; inconclusive means small, poorly fitted or top-dose-only effect, or effect the other way; inactive means no such curve, though single readings can be large or run the other way.

Legend:
[1] = Viability qHTS for spleen associated tyrosine kinase inhibitor (SYKi) naive MV4-11 cells (AID 1963823); further: nearly all actives have a fitted effect of over 40% in size
Method in brief: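 SYKi-naive MV4-11 AML cells, 500 per well, were exposed to library compounds for 72 hr at 37 C, 5% CO2. Viability was then read by CellTiter-Glo luminescence after 10 min at room temperature.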

[2] = Viability qHTS for spleen associated tyrosine kinase inhibitor (SYKi) drug resistant MV4-11 cells (AID 1963824); further: nearly all actives have a fitted effect of over 35% in size
Method in brief: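 SYK-inhibitor-resistant MV4-11 AML cells were seeded at 500 per well onto compound and cultured 72 hours (37 °C, 5% CO2). CellTiter-Glo was then added, and after 10 min at room temperature, luminescence gave viability.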
Potency means the concentration at half of the fitted maximal effect.

| SMILES | Potency [1] | Potency [2] |
| --- | --- | --- |
| CCN(CCN(C)C)C(=O)CNCc1cc(C(N)=O)ccn1 | inactive | inactive |
| CC(=O)O[C@]1(C(C)=O)CC[C@H]2[C@@H]3CCC4=CC(=O)CCC4=C3[C@@H](c3ccc(N(C)C)cc3)C[C@@]21C | 25.9 µM (active) | 20.6 µM (active) |
| CC(=O)CCC1=C(C)C(O[C@@H]2O[C@H](CO)[C@@H](O)[C@H](O)[C@H]2O)C(O)CC1(C)C (some centres not stated) | inactive | inactive |
| O=C(/C=C\c1ccc(O)cc1)N[C@@H](Cc1ccc(O)cc1)C(=O)O | inactive | inactive |
| CS(=O)(=O)c1ccc([C@@H](C[C@H]2CCC(=O)C2)C(=O)Nc2cnccn2)cc1Cl | 15.8 µM (active) | 15.8 µM (active) |
| CN1C(=O)c2ccccc2-n2c(nc3ccccc3c2=O)[C@@]12O[C@H]2c1ccccc1 | 3.6 µM (active) | inactive |
